PubChem BioAssay (NCATS)
Records with an inconclusive call do not appear. A call without a number means that no potency is given here. The source made the active and inactive calls. Calls follow the shape of the dose curve; as a rule, active = well fitted inhibition curve with a large enough effect; inconclusive = small, poorly fitted or top-dose-only effect; inactive = flat fitted curve, though single readings scatter.

Assay: P-glycoprotein substrates identified in KB-8-5-11 adenocarcinoma cell line, qHTS therapeutic library screen (AID 1346987); also: nearly all actives have a fitted effect of over 65% in size
Conditions: KB-8-5-11 (P-gp overexpressing) viability, CellTiter-Glo, 72 h; series mostly up to 44.5 µM
In short: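 Compounds are pinned in dose-response onto KB-8-5-11 cells (500 cells/well, colchicine-free medium) and left 72 h at 37 degree C. CellTiter-Glo luminescence then yields AC50 values.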

Question: Which Potency does the source give for `COc1cc(NC(=O)c2ccccn2)ccc1Cl` here?
Answer: inactive

Question: Which outcome does the source give for `CC1(C)C[C@H]2C3=CCC4[C@@]5(C)CC[C@H](O[C@H]6O[C@H](C(=O)O)[C@@H](O)[C@H](O)[C@H]6O[C@H]6O[C@H](CO)[C@@H](O)[C@H](O)[C@H]6O[C@@H]6O[C@H](CO)[C@@H](O)[C@H](O)[C@H]6O)[C@](C)(CO)C5CC[C@@]4(C)[C@]3(C)CC[C@@]2(C)[C@H](O[C@@H]2OC[C@H](O)[C@H](OC3O[C@H](CO)[C@@H](O)[C@H](O)[C@H]3O)[C@H]2O)[C@@H]1O` (stereo not given in full) here?
Answer: inactive [at 9.29 µM]

Question: With `COC(=O)[C@@]1(O)C=CC[C@@H]2[C@@]3(C)C[C@@H](c4ccoc4)OC(=O)[C@H]3CC[C@]21C` as the compound, how does the Potency read?
Answer: inactive

Question: For `CCOc1ccc(C(Nc2ccccn2)c2ccc3ccc(C)nc3c2O)cc1C` (stereo not given), which Potency is on record?
Answer: inactive

Question: With `CC1CCC2(C(=O)OC3OC(CO)C(O)C(O)C3O)CCC3(C)C(=CCC4C5(C)CC(O)C(O)C(C)(C(=O)O)C5CCC43C)C2C1(C)O` (stereo not given) as the compound, how does the Potency read?
Answer: inactive

Question: With `C=CC(C)(O)CO[C@@H]1O[C@H](CO)[C@@H](O)[C@H](O)[C@H]1O` (stereo not given in full) as the compound, how does the Potency read?
Answer: inactive

Question: For `C[C@@H]1O[C@@H](OC[C@H]2O[C@@H](OCC3CCC4CC3C4(C)C)[C@H](O)[C@@H](O)[C@@H]2O)[C@H](O)[C@H](O)[C@H]1O` (stereo not given in full), which Potency is on record?
Answer: inactive

Question: Which Potency does the source give for `O=C(O)C[C@H]1CCC(=O)[C@@H]1C/C=C\CCOC1OC(CO)C(O)C(O)C1O` (stereo not given in full) here?
Answer: inactive

Question: Which Potency does the source give for `C=C1C(=O)OC2/C=C(\C)CC/C=C(\C(=O)O)CC/C=C(\C)CCC12` (stereo not given) here?
Answer: inactive

Question: With `C[C@@H](Nc1cc(NS(=O)(=O)N2CCC2)nc(SCc2cccc(F)c2F)n1)[C@@H](O)CO` as the compound, how does the Potency read?
Answer: inactive
